JMJD2A Tudor = qHTS Assay for Inhibitors of JMJD2A-Tudor Domain. Lysine-specific demethylase 4A (Homo sapiens), O75164. AlphaScreen JMJD2A-Tudor / H3K4me3 peptide binding. Potency, µM (highest dose often 114 µM), for the others: at the highest dose activity change, negative = inhibition, hits mostly inhibitors. 390,000 tested, 4.4% active; further: on the % scale 0 is the no-effect control and ±100 the full control effect; nearly all actives have a fitted effect of over 50% in size
G9a block = qHTS Assay for Inhibitors of Histone Lysine Methyltransferase G9a; Histone-lysine N-methyltransferase EHMT2 (Homo sapiens), Q96KQ7; G9a H3K9 monomethylation, AlphaScreen, 2 h; Potency, µM (titrated, usually from 102 µM), without a hit: at the highest dose activity, negative = inhibition, hits mostly inhibitors; 350,000 tested, 8.8% active; further: on the % scale 0 is the no-effect control and ±100 the full control effect; nearly all actives have a fitted effect of over 75% in size
Target sequence (Q96KQ7 913-1193 limits assumed): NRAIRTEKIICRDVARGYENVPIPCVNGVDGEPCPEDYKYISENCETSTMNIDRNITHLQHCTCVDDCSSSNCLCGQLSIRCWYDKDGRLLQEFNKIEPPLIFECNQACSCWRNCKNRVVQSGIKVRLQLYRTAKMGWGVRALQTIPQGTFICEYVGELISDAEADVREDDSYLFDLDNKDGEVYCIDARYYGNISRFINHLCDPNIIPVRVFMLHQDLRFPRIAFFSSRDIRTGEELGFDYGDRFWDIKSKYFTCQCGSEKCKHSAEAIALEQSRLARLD
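AlphaScreen detection with an anti-monomethyl H3K9 antibody quantified product after a 2 h room-temperature reaction containing 500 nM biotinylated H3K9 peptide, 20 µM SAM and 20 nM enzyme, which had been preincubated 15 min with compound.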
GLS inh = qHTS for Inhibitors of Glutaminase (GLS) | Glutaminase kidney isoform, mitochondrial (Homo sapiens), O94925 | GLS enzymatic activity, qHTS titration | Potency, µM (doses to about 45.5 µM), inactives show at the highest dose activity change, negative = inhibition, hits mostly inhibitors | 410,000 tested, 0.21% active; further: on the % scale 0 is the no-effect control and ±100 the full control effect
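hKGA in 45 mM KH2PO4 (pH 8.2), 0.02% Tween-20 with compound, then 1mM L-Glutamine (stock as added) plus glutamate oxidase/HRP/Amplex red coupling mix. Fluorescence read initially and after 30 min at RT; signal change reflects glutamate formation.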
BAZ2B inh = qHTS Assay for Inhibitors of BAZ2B | AlphaScreen BAZ2B-H3K14Ac peptide displacement | Potency, µM (top dose mostly 114 µM), without a hit: at the top dose activity change, negative = inhibition, usual class: inhibitors | 360,000 tested, 4.4% active | AID 504333, 2011; further: on the % scale 0 is the no-effect control and ±100 the full control effect; nearly all actives have a fitted effect of over 60% in size
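BAZ2B 50 nM plus b-H3(5-23)K14Ac 50 nM, PBS pH 7.4/0.01% Tween-20, 30 min RT; compound added (max 110 uM), 30 min RT; streptavidin donor/Ni-chelate acceptor beads 10 ug/mL final, 20 min dark; AlphaScreen read.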
HP1b chromo inh = HTS for Inhibitors of HP1-beta Chromodomain Interactions with Methylated Histone Tails; 390,000 tested, 0.56% active; Chromobox protein homolog 1 (Homo sapiens), P83916; Potency, µM (doses to about 114 µM), without a hit: top-dose activity change, negative = inhibition, most hits filed as inhibitors; AlphaScreen HP1-beta / biotin-H3K9me3 peptide binding; further: nearly all actives have a fitted effect of over 70% in size
Target sequence (P83916 whole entry, looked up): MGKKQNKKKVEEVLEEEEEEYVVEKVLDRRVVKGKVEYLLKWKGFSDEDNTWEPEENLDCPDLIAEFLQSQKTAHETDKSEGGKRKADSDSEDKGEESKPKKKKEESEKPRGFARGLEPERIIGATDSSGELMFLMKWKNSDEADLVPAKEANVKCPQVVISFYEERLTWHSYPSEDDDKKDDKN
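HP1-beta protein (50 nM final) preincubated 30 min at room temperature with biotinylated H3(1-18)K9me3 peptide (50 nM) in PBS pH 7.4, 0.01% Tween-20, then compound added for 30 min. AlphaScreen streptavidin donor/nickel chelate acceptor beads (10 ug/mL final), 30 min dark, luminescence read.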
* = called active by the depositor; ? = inconclusive; . = no result shown; [ ] = another dose, or the depositor's remark. Sampled rows, rich in hits. Any-hit rate of the full collection: about 10%. The call rests on the fitted dose curve; in most records, active means well fitted curve in the direction sought with a large enough effect; inconclusive means small, poorly fitted or top-dose-only effect, or another doubt; inactive means no such curve, though single readings can be large; an effect the other way counts as inactive or inconclusive. Potency means the concentration at half of the fitted maximal effect.

SMILES | JMJD2A Tudor | G9a block | GLS inh | BAZ2B inh | HP1b chromo inh
CCn1c(SCC#N)nc2c(c1=O)C1(CCCC1)Cc1ccccc1-2 | 0.8% | 27.1%[59 µM] | 4.1% | 6.4% | 43.1%
O=C(c1ccccc1-c1nc2ccccc2[nH]1)N1CCOCC1 | -4.5% | 5.9%[12.7 µM] | 4.0% | -3.0% | 27.0%
Oc1c(Cl)cc(Cl)cc1C=Nc1ccc(N2CCOCC2)cc1 | -2.7% | ? | ? | -21.4% | 32.3%
COc1cc(CNc2ccc3c(c2)OCCO3)ccc1OCC(N)=O | ? | 0.6% | 29.7% | -16.1% | 7.1%
Cc1cc(Br)ccc1N=C1NC(=O)CS1 | -9.7% | 20µM* | -8.2% | -22.5% | -7.1%
O=S(=O)(c1ccccc1)c1nc(-c2ccccc2)oc1N1CCCCC1 | ? | 22.4µM* | 4.5% | ? | -14.2%
Cc1ccc(S(=O)(=O)N(C)CC(=O)OCC(=O)NC(c2ccccc2)c2ccccc2)cc1 | -14.9% | ? | 0.7% | -20.9% | 11.4%
COc1ccc(C2OC(=O)CC2C(=O)NCc2ccc(Cl)cc2)cc1OC (centres undefined) | -13.1% | 25.4% | 1.8% | -4.1% | 32.7%
COc1cc(/C=N/NC(=O)C2=NNC(=O)C2C)ccc1O (centres undefined) | ? | ? | 19.9% | ? | 4.9%
CCCCc1nn2c(=O)cc(COC(=O)C(C)Oc3ccccc3)nc2s1 (centres undefined) | -27.0% | 4.7%[59 µM] | 7.2% | 2.0% | 61.0%
CN(C)c1ccc(CNC(=O)c2cccn2-c2nnc(N3CCCCC3)s2)cc1 | ? | -43.3%[59 µM] | 1.3% | 39.8µM* | -3.2%
NC(=O)c1c(NC(=O)C2CCCO2)sc2c1CCCC2 (centres undefined) | ? | 3.16µM* | -14.3% | -28.7% | ?
O=C(CN1CCN(Cc2ccccc2)CC1)c1ccccc1 | -15.8% | 79.4µM* | -3.2% | -34.3% | 34.4%
Cc1ccc(S(=O)(=O)NCC(=O)NCC(=O)OCc2c(F)cccc2Cl)cc1 | -4.9% | 8.91µM* | 2.3% | 2.8% | 18.5%
NC(=O)C1CCN(c2oc(-c3cccs3)nc2S(=O)(=O)c2ccc(Br)cc2)CC1 | ? | . | -21.8% | . | ?
NS(=O)(=O)c1ccc(N/N=C/c2cn(-c3ccccc3)nc2-c2cccs2)c([N+](=O)[O-])c1 | -23.1% | ? | -3.4% | ? | -13.6%
O=C(NC1CCCCC1)c1sc(=S)n2c1[nH]c(=O)c1ccccc12 | 56.2µM* | . | -10.4% | ? | ?
COc1ccccc1OCCn1c(SCC(=O)O)nc2ccccc21 | -45.8% | 39.8µM* | -11.6% | ? | 15.3%
CN1CCN(C(=S)NC(=O)/C=C/c2ccccc2)CC1 | -15.3% | 50.1µM* | 11.8% | 5.2% | 21.7%
CCOc1ccc(Nc2oc(-c3ccc(COc4ccc(OC)cc4)o3)nc2C#N)cc1 | -32.8% | -25.2%[59 µM] | -1.1% | ? | 3.9%
Cc1ccc(-n2cc3c(=O)n(C)c(=O)n(C)c3c2)cc1C | -9.1% | 44.7µM* | 4.4% | -17.1% | 33.3%
Cc1ccc(NC(=O)CN2C(=O)S/C(=C/c3ccc(-c4cccc(C(=O)O)c4)o3)C2=O)cc1 | 44.7µM* | . | ? | 15.8µM* | ?
CCC(=O)Nc1ccc(C(=O)CSc2nnc(-c3ccc(O)cc3)n2CC2CCCO2)cc1 (centres undefined) | ? | 44.7µM* | -5.0% | ? | 0.6%
O=C(c1ccco1)N1CCN(C2CN(C3CCCC3)S(=O)(=O)C2)CC1 (centres undefined) | . | . | 2.5% | . | .
C/C(=N/NC(=O)c1ccc(Cl)cc1Cl)c1cccnc1 | -7.4% | 1.3% | 1.0% | -2.4% | 56.9%
SMILES | JMJD2A Tudor | G9a block | GLS inh | BAZ2B inh | HP1b chromo inh
COCCN1C(=O)c2[nH]nc(-c3ccccc3O)c2C1c1ccc(Cl)c(Cl)c1 (centres undefined) | ? | 7.7%[59 µM] | 10.6% | -35.8% | 38.4%
O=C(Cc1ccccc1)c1nc2ccccc2s1 | ? | ? | 16.1% | 70.8µM* | ?
Cc1cccc(C2Nc3cccc4cccc(c34)N2)c1 | ? | 35.5µM* | 22.0% | ? | ?
Cc1ccc(-c2csc(NC(=O)CSc3nc(C)cc(=O)[nH]3)n2)cc1 | ? | 44.7µM* | -4.0% | ? | 10.9%
Cc1ccc(CNC(=O)C(=O)NCC(c2ccco2)S(=O)(=O)c2ccc(C)cc2)cc1 (centres undefined) | -19.8% | -5.4%[59 µM] | 1.8% | -1.0% | 33.7%
O=c1[nH]c(/C=C/c2ccccc2)c([N+](=O)[O-])c(=O)[nH]1 | -14.5% | -44.8% | 0.2% | -3.6% | 19.6%
COc1ccccc1C(=O)Nc1cc(C)ccc1NC(=O)c1ccco1 | -12.5% | . | 6.4% | -5.0% | 38.2%
O=c1c2c3c(sc2n(Cc2ccc(F)cc2Cl)c(=O)n1-c1ccc(Cl)cc1)CCC3 | -20.1% | 26.7%[59 µM] | -6.8% | -2.0% | 64.9%
O=C(Nc1ccccc1N1CCCC1)c1cccc(F)c1 | -16.0% | 35.5µM* | 2.9% | ? | 25.6%
CC1(C)C(=O)C=C(N2CCCCC2)c2ccccc21 | . | . | 13.2% | . | .
CCOC(=O)C1CCN(C(=O)COC(=O)c2ccc3[nH]c4c(c3c2)CCCC4)CC1 | ? | 5.5%[2.33 µM] | -4.0% | ? | -24.3%
OCCn1nc2c3ccccc3nc-2n(-c2ccccc2)c1=S | -16.0% | 25.1µM* | -4.0% | -10.7% | -24.3%
COCCn1c(C)cc(C2=NNC(=Nc3ccc(OC)cc3)SC2)c1C | ? | 7.5%[12.7 µM] | 12.9% | -38.8% | -30.6%
COc1cc(C2Nc3cccc4cccc(c34)N2)ccc1O | 50.1µM* | 8.91µM* | 11.2µM* | ? | ?
CCOc1ccc(C(=O)Nc2cccc(-c3ccc(N4CCOCC4)nn3)c2)cc1OCC | -11.6% | 44.7µM* | -0.3% | -4.9% | 4.0%
CCS(=O)(=O)c1ncc(Cl)c(C(=O)Nc2ccc(S(=O)(=O)N(C)c3ccccc3)cc2)n1 | -21.8% | 39.8µM* | ? | ? | 1.0%[57 µM]
CC(C)(C)OC(=O)n1c2ccsc2c2cnn(Cc3ccccc3F)c(=O)c21 | -18.5% | . | . | . | .
COc1ccc(CCN(C)Cc2c(O)ccc3ccccc23)cc1OC | 50.1µM* | 8.91µM* | 24.6% | -6.6% | -17.3%
C=C1C[C@@H]2[C@H]3CCC4=CC(=O)C=C[C@]4(C)[C@@]3(F)[C@@H](O)C[C@]2(C)[C@]1(O)C(=O)COC(C)=O | . | . | -5.2% | . | .
O=C(NC(=S)Nc1ccccc1N1CCCCC1)c1ccc(F)cc1Cl | -20.4% | -7.2%[12.7 µM] | 13.7% | -29.9% | 16.8%
N#Cc1ccc(-c2csc(NC3=NCCCCC3)n2)cc1 | -15.5% | -6.5%[59 µM] | 0.7% | -2.5% | 51.0%
COc1ccc(N2CCN(C(=O)c3ccccc3N(C)S(=O)(=O)c3ccc(C)cc3)CC2)cc1 | ? | ? | 23.3% | 39.8µM* | -30.2%
COc1ccc(-c2nnc(SCC(=O)Nc3cccc(Cl)c3C)nc2-c2ccc(OC)cc2)cc1 | ? | -29.4%[59 µM] | 2.4% | -25.8% | -5.9%
